In PMC12431657, “Discovery and mechanistic insights of dibenzoylmethane as a broad spectrum inhibitor of coronavirus” (PLOS Pathogens, 2025):
Where two headings read alike, the source gives them in different places. Screen size: about 3,300 compounds; about 95 (3%) showed an effect of 50% or more. Shown is part of a subset that was picked to be rich in strong results.

Test system: HCoV-229E
Set-up: species or system Huh-7; HTS, protection from HCoV-229E induced cell death, luminescent cell viability (CellCounting-Lite 2.0), inhibition rate
Details: 24 h post infection, 1 h compound pre-incubation, 10 µM, inhibitor

| SMILES | 229E Inhibition rate (229E Inhibition rate, 24 h) [%] | 229E Inhibition rate [%] |
| --- | --- | --- |
| CCC/C=C1\OC(=O)C2=C1CC[C@@H](O)[C@H]2O [Senkyunolide H] | – | 47.8 |
| CC1(C)C=Cc2c(ccc3c2OC[C@@H](c2ccc(O)cc2O)C3)O1 [Glabridin] | – | 54.3 |
| Cc1ncc(CO)c(C(=O)O)c1O [4-Pyridoxic acid] | – | 22.7 |
| C[C@@H]1CC[C@]2(C(=O)O[C@@H]3O[C@H](CO)[C@@H](O)[C@H](O)[C@H]3O)CC[C@]3(C)C(=CC[C@@H]4[C@@]5(C)CC[C@H](O)[C@](C)(C(=O)O)[C@@H]5CC[C@]43C)[C@@H]2[C@]1(C)O [Ilexsaponin A] | – | 58.5 |
| COc1ccc2c3c1O[C@H]1C[C@@H](O)CC[C@]31CCN(C)C2 [Lycoramine] | – | 33.8 |
| C[C@H]1CC[C@@]2(OC1)O[C@H]1C[C@H]3[C@@H]4CC=C5C[C@@H](O[C@@H]6O[C@H](CO)[C@@H](O)[C@H](O[C@@H]7OC[C@@H](O)[C@H](O)[C@H]7O)[C@H]6O[C@@H]6O[C@@H](C)[C@H](O)[C@@H](O)[C@H]6O)CC[C@]5(C)[C@H]4CC[C@]3(C)[C@H]1[C@@H]2C [Liriope muscari baily saponins C] | – | 31 |
| CC(C)C(O)C(=O)O (centres unmarked) [2-Hydroxy-3-methylbutanoic acid] | – | 20.4 |
| CC(=O)OC/C1=C/C[C@H]2[C@@H](/C=C(\C)C(=O)[C@@]3(OC(C)=O)C[C@H](C)[C@H](OC(=O)c4ccccc4)[C@@H]3[C@H]1OC(C)=O)C2(C)C [Euphorbia factor L7b] | – | 41.1 |
| O=c1c(O[C@@H]2OC[C@@H](O)[C@H](O)[C@H]2O)c(-c2ccc(O)c(O)c2)oc2cc(O)cc(O)c12 [Reynoutrin] | – | 19.1 |
| CC(=O)O[C@H]1[C@H]2[C@H]([C@@H]3[C@H]4OC(=O)[C@@](C)(O)[C@@]5(C)C(=O)C[C@@H](C)[C@@H]([C@@H]45)[C@@]3(C)[C@H]1OC(C)=O)[C@@H](OC(C)=O)C(=O)[C@H]1C[C@@H]3O[C@@H]3[C@H](OC(C)=O)[C@]21C [Taccalonolide C] | – | 10.3 |
| CC1=C\[C@@H](O)CC(=O)Cc2nc(co2)C(=O)N2CCC=C2C(=O)O[C@H](C(C)C)[C@H](C)/C=C/C(=O)NC\C=C\1 [Virginiamycin M1] | – | 36.6 |
| C=C[C@](C)(O)CC[C@@H]1[C@@]2(C)CCCC(C)(C)[C@@H]2CC[C@@]1(C)O [Sclareol] | – | 19.3 |
| COc1ccc(-c2cc(=O)c3c(O)cc(O)c(-c4cc(-c5cc(=O)c6c(O)cc(O)cc6o5)ccc4OC)c3o2)cc1 [Isoginkgetin] | – | 6.1 |
| CC(=O)OC/C1=C\[C@H]2[C@@H](OC(=O)/C=C/c3ccccc3)[C@@H](C)C[C@]2(OC(C)=O)C(=O)/C(C)=C/[C@@H]2[C@H](CC1)C2(C)C [Euphorbia factor L7a] | – | 90.9 |
| O=C(/C=C/c1ccc(O)c(O)c1)O[C@@H](C(=O)O)[C@@H](OC(=O)/C=C/c1ccc(O)c(O)c1)C(=O)O [Chicoric acid] | 8 | – |
| COc1ccc(C2COc3cc(O[C@@H]4O[C@H](CO)[C@@H](O)[C@H](O)[C@H]4O)ccc3C2)c(O)c1OC (some centres unmarked) [Isomucronulatol 7-O-glucoside] | – | 13 |
| COc1cc(-c2coc3cc4c(c(O)c3c2=O)OCO4)cc(O)c1OC [Dichotomitin] | – | 53.3 |
| O=C(O)/C=C/c1ccccc1 [Cinnamic acid] | 21 | – |
| CC1(C)CC[C@]2(C(=O)O[C@@H]3O[C@H](CO[C@@H]4O[C@H](CO)[C@@H](O)[C@H](O)[C@H]4O)[C@@H](O)[C@H](O)[C@H]3O)CC[C@]3(C)C(=CC[C@@H]4[C@@]5(C)CC[C@H](O[C@@H]6OC[C@H](O)[C@H](O)[C@H]6O)[C@@](C)(CO)[C@@H]5CC[C@]43C)[C@@H]2C1 [Asperosaponin VI] | – | 56.6 |
| O=C(/C=C/c1ccc(O)c(O)c1)O[C@H]1[C@H](O)C[C@](O)(C(=O)O)C[C@H]1O [Cryptochlorogenic acid] | – | 7.4 |
| O=c1ccc2cc(O)c(O)cc2o1 [Esculetin] | – | 35.1 |

| SMILES | 229E Inhibition rate (229E Inhibition rate, 24 h) [%] | 229E Inhibition rate [%] |
| --- | --- | --- |
| C[C@@H]1O[C@@H](O[C@H]2[C@H](O[C@H]3CC[C@@]4(C)[C@@H](CC[C@]5(C)[C@@H]4CC=C4[C@@H]6CC(C)(C)CC[C@]6(C(=O)O[C@@H]6O[C@H](CO[C@@H]7O[C@H](CO)[C@@H](O)[C@H](O)[C@H]7O)[C@@H](O)[C@H](O)[C@H]6O)CC[C@]45C)[C@]3(C)CO)OC[C@H](O)[C@@H]2O)[C@H](O)[C@H](O)[C@H]1O [Dipsacoside B] | – | 11.1 |
| Cc1ccc(C(=O)O)cc1C [3,4-Dimethylbenzoic acid] | – | 23.9 |
| O=C1C=CCO1 [2(5H)-Furanone] | – | 8.7 |
| CC/C=C/CC1C(=O)CCC1CC(=O)OC (centres unmarked) [Methyl 2-(3-oxo-2-(pent-2-en-1-yl)cyclopentyl)acetate] | – | 22 |
| CCC/C=C1\OC(=O)C2=C1CC[C@H](O)[C@H]2O [Senkyunolide I] | – | 43.1 |
| O=c1ccc2ccc(O)cc2o1 [Umbelliferone] | – | 54.3 |
| COc1cc(-c2coc3cc(O)c(OC)c(O)c3c2=O)cc(O)c1OC [Irigenin] | – | 11.4 |
| CC1(C)CCC[C@]2(C)[C@H]3CCO[C@]3(C)CC[C@@H]12 [Ambroxide] | – | 53.4 |
| COc1ccc2cc3[n+](cc2c1OC)CCc1cc2c(cc1-3)OCO2 [Berberine (chloride hydrate)] | 34 | – |
| COc1ccc(-c2cc(=O)c3c(O)cc(O)cc3o2)cc1-c1c(O)cc(O)c2c(=O)cc(-c3ccc(O)cc3)oc12 [Bilobetin] | – | 22.4 |
| CC(C)=CCC/C(C)=C/C=O [Citral] | – | 47.4 |
| CCc1ccc(O)cc1 [4-Ethylphenol] | – | 20.1 |
| OCc1ccccc1O [Salicyl alcohol] | – | 51.5 |
| COc1ccc(-c2oc3c(CC=C(C)C)c(O)cc(O)c3c(=O)c2O)cc1 [Icaritin] | – | 8.6 |
| C[C@@H]1O[C@H]2O[C@H]3[C@@H](OC[C@H](O)[C@@H]3O)OC(=O)[C@]34CCC(C)(C)C[C@H]3C3=CC[C@@H]5[C@@]6(C)C[C@H](O)[C@H](O[C@@H]7O[C@H](CO)[C@@H](O)[C@H](O)[C@H]7O[C@@H]7OC[C@H](OC(=O)C[C@](C)(O)CC(=O)O[C@@H]1[C@@H](O[C@@H]1OC[C@@H](O)[C@H](O)[C@H]1O)[C@H]2O)[C@H](O)[C@H]7O)[C@@](C)(CO)[C@@H]6CC[C@@]5(C)[C@]3(C)C[C@H]4O [Tubeimoside II] | – | 0.9 |
| COc1cc(/C=C/C(=O)NCC(O)c2ccc(O)cc2)ccc1O (centres unmarked) [N-Feruloyloctopamine] | – | 7.9 |
| N[C@@H](Cc1ccc(O)c([N+](=O)[O-])c1)C(=O)O [3-Nitro-L-tyrosine] | – | 8 |
| CC(C)(O)CCc1c(O)cc(O)c2c(=O)c(O)c(-c3ccc(O)cc3)oc12 [Noricaritin] | – | 14.9 |
| COc1ccc(-c2oc3c(CCC(C)(C)O)c(O)cc(O)c3c(=O)c2O)cc1 [Wushanicaritin] | – | 51.4 |
| c1cc2c(cc1[C@H]1OC[C@H]3[C@@H]1CO[C@@H]3c1ccc3c(c1)OCO3)OCO2 [Sesamin] | – | 15.4 |
| O=c1cc(-c2ccccc2)c2cc(O)c(O)cc2o1 [Nordalbergin] | – | 17.6 |

| SMILES | 229E Inhibition rate (229E Inhibition rate, 24 h) [%] | 229E Inhibition rate [%] |
| --- | --- | --- |
| C=C1C(=O)O[C@@H]2/C=C(\C)[C@@H](OC(C)=O)C/C=C(\COC(C)=O)C[C@@H](OC(=O)/C(C)=C/CO)[C@@H]12 [Eupalinolide A] | 35.1 | – |
| C[C@@H]1CC[C@]2(C(=O)O[C@@H]3O[C@H](CO)[C@@H](O)[C@H](O)[C@H]3O)CC[C@]3(C)C(=CC[C@@H]4[C@@]5(C)C[C@@H](O)[C@H](O)[C@@](C)(CO)[C@@H]5CC[C@]43C)[C@@H]2[C@]1(C)O [Niga-ichigoside F1] | – | 20.4 |
| C=C[C@](C)(O)CC[C@H]1C(=C)CC[C@H]2C(C)(C)CCC[C@]12C [Manool] | – | 42.5 |
| CC1(C)Oc2cc3oc(-c4cc(O)cc(O[C@@H]5OC[C@@H](O)[C@H](O)[C@H]5O)c4)cc3cc2CC1O (some centres unmarked) [Mulberroside C] | – | 0 |
| CC(=O)c1ccc(O)c(O)c1 [3',4'-Dihydroxyacetophenone] | – | 12.4 |
| COc1cc(O)c2c(=O)cc(-c3ccc(OC)c(-c4c(O)cc(O)c5c(=O)cc(-c6ccc(O)cc6)oc45)c3)oc2c1 [Ginkgetin] | – | 64.4 |
| Oc1ccc(C2COc3cc(O)ccc3C2)cc1 (racemic) [(±)-Equol] | – | 11 |
| O=c1cc(-c2ccc(O)cc2)oc2cc(O)cc(O)c12 [Apigenin] | – | 55.5 |
| COC(=O)c1ccc(OC)c(O)c1 [Methyl isovanillate] | – | 12.8 |
| O=C(/C=C/c1ccc(O)c(O)c1/C=C/c1ccc(O)c(O)c1)O[C@H](Cc1ccc(O)c(O)c1)C(=O)O [Salvianolic acid A] | – | 17.8 |
| CC(=O)OCCC(C)CCC=C(C)C (centres unmarked) [Citronellyl acetate] | – | 16.2 |
| CC1(C)CCC[C@]2(C)[C@@H](C=O)C(C=O)=CC[C@@H]12 [Polygodial] | – | 16.5 |
| COc1cc2c(cc1O)CCN1Cc3c(ccc(OC)c3OC)C[C@@H]21 [Corypalmine] | – | 8.4 |
| COc1cc(-c2coc3cc4c(c(OC)c3c2=O)OCO4)cc(OC)c1OC [Irisflorentin] | – | 11.3 |
| CC1=CC(=O)[C@@H]2C[C@H]1C2(C)C [Verbenone] | – | 0 |
| CCCCCCCCCCCCCCCCC(=O)OC [Methyl heptadecanoate] | – | 20.9 |
| C[C@H](O)C(=O)O [L-Lactic acid] | – | 58.1 |
| CCC(O)CC [3-Pentanol] | – | 19 |
| C[C@H](CC[C@@H](O)C(C)(C)O)[C@H]1CC[C@@]2(C)[C@@H]3CC=C4[C@@H](CC[C@H](O[C@@H]5O[C@H](CO[C@@H]6O[C@H](CO)[C@@H](O)[C@H](O)[C@H]6O)[C@@H](O)[C@H](O)[C@H]5O)C4(C)C)[C@]3(C)[C@H](O)C[C@]12C [Mogroside II-A2] | – | 10 |
| O=C(/C=C/c1ccc(O)c(O)c1)O[C@@H]1CC(C(=O)O)=C[C@@H](O)[C@H]1O [5-O-Caffeoylshikimic acid] | – | 12 |
